According to PubChem BioAssay (EPA / NIEHS):
Records with an inconclusive call do not appear. Calls of active or inactive are those of the source. Rule for the calls: active = hit-call score of the fitted dose curve at least 0.9, where 1 is the maximum; inconclusive = response in the unintended direction; inactive = score below 0.9.

biological target: Peroxisome proliferator-activated receptor gamma (Homo sapiens) (UniProt P37231); assay: ATG_PPARg_TRANS: Attagene TRANS-FACTORIAL HepG2 Assay for human Peroxisome Proliferator-activated Receptor-gamma (PPARg) (AID 2283007)
Sequence (P37231 whole entry, looked up): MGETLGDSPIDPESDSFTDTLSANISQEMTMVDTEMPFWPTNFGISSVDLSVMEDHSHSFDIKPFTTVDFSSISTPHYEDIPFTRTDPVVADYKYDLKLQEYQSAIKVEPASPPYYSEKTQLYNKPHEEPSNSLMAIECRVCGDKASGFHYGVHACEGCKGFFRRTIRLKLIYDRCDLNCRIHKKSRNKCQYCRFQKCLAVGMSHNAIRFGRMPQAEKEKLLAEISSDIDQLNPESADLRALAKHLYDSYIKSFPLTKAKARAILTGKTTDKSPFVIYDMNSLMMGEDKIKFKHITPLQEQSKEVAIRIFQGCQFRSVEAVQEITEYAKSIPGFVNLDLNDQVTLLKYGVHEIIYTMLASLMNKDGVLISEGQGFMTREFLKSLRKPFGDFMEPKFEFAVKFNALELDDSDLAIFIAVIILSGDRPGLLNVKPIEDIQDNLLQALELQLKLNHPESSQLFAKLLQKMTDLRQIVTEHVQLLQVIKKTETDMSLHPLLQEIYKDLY
Experimental: ATG_TRANS is a cell-based, multiplexed-readout assay that uses HepG2, a human liver cell line, with measurements taken at 24 hours after chemical dosing in a 24-well plate.ATG_PPARg_TRANS is one of 30 assay component(s) measured or calculated from the ATG_TRANS assay. It is designed to make measurements of mRNA induction, a form of inducible reporter, as detected with fluorescence intensity signals by Reverse transcription polymerase chain reaction (RT-PCR) and Capillary electrophoresis technology.Data from the assay component ATG_PPARg_TRANS was analyzed into 1 assay endpoint. This assay endpoint, ATG_PPARg_TRANS, was analyzed in the positive analysis fitting direction relative to DMSO as the negative control and baseline of activity. Using a type of inducible reporter, measures of mRNA for gain-of-signal activity can be used to understand the reporter gene at the transcription factor-level as they relate to the gene PPARG. Furthermore, this assay endpoint can be referred to as a primary readout, because this assay has produced multiple assay endpoints where this one serves a reporter gene function. To generalize the intended target to other relatable targets, this assay endpoint is annotated to the nuclear receptor intended target family, where the subfamily is non-steroidal.
Human liver HepG2 cells are transiently transfected with multiple reporter transcription units (MRTUs) in 6-well plates using FuGene 6 reagent (Roche; 3 ml FuGene/1 mg DNA). The MRTU constructs are regulated by a cis-regulating element (promoter). […] A major difference between the CIS and TRANS system is that in CIS activities of endogenous TFs are measured, whereas the TRANS assay evaluates changes in activities of exogenous, chimeric NR-Gal4 proteins. […] At the end of 24 hour incubation, total RNA was isolated using TriZol reagent (Invitrogen). The isolated RNA is then reverse-transcribed using oligo(dT) primer and Mo-MLV reverse transcriptase (Invitrogen) with DNAse I (Ambion) treatment for 30 min. The one-tenth of the produced cDNA was amplified by PCR using Taq DNA polymerase (Invitrogen) and two reporter sequence-specific primers. The PCR products were fluorescently labeled by primer extension with 6-arboxyfluorescein (6-FAM) 5'-labeled reporter sequence-specific primer (2 min at 95 C, 20 s at 68 C and 10 min at 72 C) and these products were digested with 5U of HpaI (New England Biolabs) for 2h at 37 C. The fragments were purified using Qiaquick PCR columns (Qiagen), analyzed on an ABI 3130xL genetic analyzer (Applied Biosystems) with peak positions identified by using a set of X-rhodamine (ROX)-labeled MapMarker1000 molecular weight standards (BioVentures). The raw capillary electrophoresis data was processed using Attagraph software (Attagene).

AC50, active:
C=CC(=C)CCC=C(C)C 100 µM
Clc1nc(Cl)c(Cl)c(Cl)c1Cl 3.02 µM
CC(C)=CCCC(C)=CC=O 21 µM
CCCCCCc1ccc(O)cc1O 31.2 µM
CN(C)c1ccc(Cc2ccc(N(C)C)cc2)cc1 23.1 µM
CC(C)=CCC/C(C)=C\CO 36.5 µM
CCOc1cccc(-n2cc(C(=O)N3CCN(c4cc(C(=O)O)c5ccccc5c4)CC3)nc2-c2ccc(C)cc2)c1 7.92 µM
CC(C)=CCC/C(C)=C/CO 63.6 µM
Cn1cnc([N+](=O)[O-])c1Sc1ncnc2nc[nH]c12 39.9 µM
C=CCCCCCCCCC(=O)O 69.1 µM
COc1ccc(/C=C/S(=O)(=O)NC(=O)c2ccc(C)cc2Cl)cc1 23.7 µM
CCOC(=O)COc1ccc2c(c1)CC(NCC(O)c1cccc(Cl)c1)CC2 (stereo not given) 21.7 µM
Cc1c(-c2cccnc2)c2ccccc2n1CCCCC(=O)O 22.4 µM
CCc1cc(SCc2sc(-c3ccc(C(F)(F)F)cc3)nc2CN2CCN(c3ccc(OC)cc3)CC2)ccc1OCC(=O)O 0.0352 µM
CC(C)(O)c1coc(S(=O)(=O)NC(=O)Nc2c3c(cc4c2CCC4)CCC3)c1 44.9 µM
COC(=O)c1c(Cl)c(Cl)c(C(=O)OC)c(Cl)c1Cl 35.9 µM
O=C(CCCCCCCCc1cccnc1)N1CCC(C=C(c2ccccc2)c2ccccc2)CC1 1.41 µM
O=C(O)c1cccc(N(Cc2cccnc2)c2ccc(OC(F)F)c(OC(F)F)c2)c1 6.66 µM
CCOC(=O)CC(CC(=O)OCC)(OC(C)=O)C(=O)OCC 52.3 µM

outcome, inactive:
O=C1OC(=O)C2C3C=CC(C3)C12 (stereo not given)
CCNc1ccccc1
Oc1ccc2c(c1)-c1ccccc1C2
Cc1ccc(S(=O)(=O)O)cc1C
O=c1n(CC2CO2)c(=O)n(CC2CO2)c(=O)n1CC1CO1 (stereo not given)
CCOCCOCCOCCO
CCCCCCCCCCCCc1ccccc1
COc1cccc(-c2ccc(/C=C\CN3CCCCCC3)cc2Cl)c1
Cc1ccc(C)c(O)c1
Nc1ccc(Nc2ccccc2)cc1
CCCCCCCCO
Fc1ccccc1[C@@H](F)COC1CCC(Nc2ncnc3[nH]ncc23)CC1 (stereo not given in full)
CCOC(=O)c1ccc(C2CCC(NC[C@H](O)COc3ccc(O)c(NS(C)(=O)=O)c3)CC2)cc1 (stereo not given in full)
C1N2CN3CN1CN(C2)C3
CCCC(=O)OCC
O=C(OC[C@H]1O[C@@H](OC(=O)c2cc(O)c(O)c(OC(=O)c3cc(O)c(O)c(O)c3)c2)[C@H](OC(=O)c2cc(O)c(O)c(OC(=O)c3cc(O)c(O)c(O)c3)c2)[C@@H](OC(=O)c2cc(O)c(O)c(OC(=O)c3cc(O)c(O)c(O)c3)c2)[C@@H]1OC(=O)c1cc(O)c(O)c(OC(=O)c2cc(O)c(O)c(O)c2)c1)c1cc(O)c(O)c(OC(=O)c2cc(O)c(O)c(O)c2)c1
CCN(C(=O)c1cc(C)cc(OC[C@H](C)Nc2ccncc2)c1)C(C)C
O=C(O)CCN(C1(C(=O)NO)CCCC1)S(=O)(=O)c1ccc(Oc2ccc(F)cc2)cc1
CCCCC(CC)COC(=O)CCCCCCCCC(=O)OCC(CC)CCCC (stereo not given)
COCCOCCOCCOC
CC[C@H]1CC[C@H](NCc2cc3c(cc2OC)[C@H]2C[C@H]2C(=O)N3C)[C@H](c2ccccc2)N1
